Compounds with a hit are over-represented: about 1.3% of the library has one in this group of screens.
S1P4 agonist – S1P4 receptor agonists, primary screen, cell-based | AID 1509, 2009 | Sphingosine 1-phosphate receptor 4 (Homo sapiens), O95977 | S1P4-expressing cell line, agonist reporter assay | 220,000 tested, 0.35% active | activation, % at 4.98 µM; in the data active means activation above about 11%;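 further: 0% = DMSO vehicle and 100% = reference agonist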
Calpain2 inh – inhibitors of pig calpain II, primary screen, biochemical, fluorogenic peptide substrate, 1536-well; 220,000 tested, 0.37% active; inhibition, % at 16 µM; purified calpain II, 30 min;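 active means inhibition above about 50%, limit read from the data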
S1P3 antag – S1P3 receptor antagonists, primary screen, cell-based. Sphingosine 1-phosphate receptor 3 (Homo sapiens), Q99500. CHO S1P3 NFAT-BLA reporter, FRET fluorescence, antagonist mode. inhibition, % at 4.98 µM. 170,000 tested, 0.27% active. AID 485, 2006;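 active means inhibition above the plate cutoff, the mean inhibition of test wells on that plate plus 3 SD, cut at about 28% in these data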;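 further: cells challenged with S1P at its EC80 of 0.8 µM; blue over green emission ratio from cleaved BLA substrate after 4 h stimulation; 0% = S1P-stimulated wells and 100% = unstimulated DMSO-only wells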
S1P4 antag – S1P4 receptor antagonists, primary screen, cell-based; Sphingosine 1-phosphate receptor 4 (Homo sapiens), O95977; S1P4-expressing cells, antagonist mode, reporter read-out; inhibition, % at 4.98 µM; 220,000 tested, 0.26% active; AID 1510, 2009; in the data active means inhibition above about 29%;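 further: 0% = wells stimulated with agonist and 100% = vehicle wells without agonist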
PERK inh – block of dimerizer-induced PERK translation repression, primary screen, PERK inhibitor project, CHO PERK-DD cells, SEAP luminescence, HTS; Eukaryotic translation initiation factor 2-alpha kinase 3 (Homo sapiens), Q9NZJ5; 220,000 tested, 0.17% active; CHO PERK-DD fusion, SEAP luminescence translation reporter; AID 1416, 2008; inhibition, % at 5.6 µM;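 active means inhibition above the mean inhibition of all tested compounds plus 3 SD, set separately per screening campaign, cut at about 2.9% in these data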;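 further: PERK kinase domain activated by AP20187 dimerizer at 100 nM; 0% = DMSO with dimerizer and 100% = rapamycin at 8.4 µM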
Target sequence (Q9NZJ5 whole entry, looked up, the tested form may be a part): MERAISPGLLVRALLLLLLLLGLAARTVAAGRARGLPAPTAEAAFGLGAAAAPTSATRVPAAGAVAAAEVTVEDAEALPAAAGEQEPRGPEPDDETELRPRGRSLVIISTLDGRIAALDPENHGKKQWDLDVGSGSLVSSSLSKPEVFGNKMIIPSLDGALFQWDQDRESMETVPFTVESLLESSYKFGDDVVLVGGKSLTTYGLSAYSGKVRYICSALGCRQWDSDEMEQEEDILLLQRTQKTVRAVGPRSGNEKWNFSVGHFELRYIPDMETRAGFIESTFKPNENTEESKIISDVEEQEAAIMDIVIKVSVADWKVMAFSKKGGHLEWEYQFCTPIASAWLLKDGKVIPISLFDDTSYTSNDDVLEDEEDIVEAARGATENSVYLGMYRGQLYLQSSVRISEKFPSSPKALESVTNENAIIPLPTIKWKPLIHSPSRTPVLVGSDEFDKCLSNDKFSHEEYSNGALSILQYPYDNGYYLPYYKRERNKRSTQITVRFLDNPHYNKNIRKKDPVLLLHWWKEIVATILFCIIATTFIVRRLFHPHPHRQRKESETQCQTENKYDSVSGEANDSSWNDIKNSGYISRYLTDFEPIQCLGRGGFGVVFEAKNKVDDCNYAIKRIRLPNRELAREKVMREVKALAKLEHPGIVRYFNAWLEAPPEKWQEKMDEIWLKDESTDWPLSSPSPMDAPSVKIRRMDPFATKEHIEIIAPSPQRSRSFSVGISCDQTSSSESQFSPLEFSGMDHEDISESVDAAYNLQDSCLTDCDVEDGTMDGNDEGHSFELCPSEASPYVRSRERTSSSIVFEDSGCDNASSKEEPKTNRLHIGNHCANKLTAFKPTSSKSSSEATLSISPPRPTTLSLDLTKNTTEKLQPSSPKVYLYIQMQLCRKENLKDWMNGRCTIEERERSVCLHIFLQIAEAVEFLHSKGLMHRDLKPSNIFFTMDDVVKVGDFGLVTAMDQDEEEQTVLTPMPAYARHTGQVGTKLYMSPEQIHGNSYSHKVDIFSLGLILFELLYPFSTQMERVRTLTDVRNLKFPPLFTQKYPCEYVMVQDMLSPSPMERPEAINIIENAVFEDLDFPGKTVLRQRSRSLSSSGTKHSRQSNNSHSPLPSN
* = called active by the depositor.

Screening CCOC(=O)c1ccc(NC(=O)COc2ccccc2CNC2CCCC2)cc1 returned S1P4 agonist -0.8, Calpain2 inh -5.9, S1P3 antag -19.8, S1P4 antag 19.6 and PERK inh -1.2.
Screening Cc1nc2cc(C(=O)O)ccc2n1-c1ccccc1 returned S1P4 agonist -0.1, Calpain2 inh 4.3, S1P3 antag 4.7, S1P4 antag -22.4 and PERK inh 1.0.
`CCOc1ccccc1OCC(=O)Nc1nc2ccccc2[nH]1` gave S1P4 agonist -2.9, Calpain2 inh 5.7, S1P3 antag -4.7, S1P4 antag -5.7 and PERK inh -0.5.
`CSC1=NCCN1C(=O)Cc1ccc(Cl)cc1` gave S1P4 agonist 2.0, Calpain2 inh 29.5, S1P3 antag 66.5*, S1P4 antag -22.9 and PERK inh 0.8.
COC(=O)N/N=C/c1ccc(OC(=O)/C=C/c2ccco2)cc1 was read as S1P4 agonist 0.7, Calpain2 inh -11.5, S1P3 antag -13.4, S1P4 antag -2.6 and PERK inh 2.9*.
COc1ccc(-c2cc(C(=O)NNC3=NCCC3)c3c(C)nn(-c4ccccc4)c3n2)cc1 was read as S1P4 agonist 0.1, Calpain2 inh -93.0, S1P3 antag 1.3, S1P4 antag -1.8 and PERK inh 1.2.
Screening CN(C)C(=O)C(=O)c1c(-c2ccccc2)cc2ccccn12 returned S1P4 agonist -2.4, Calpain2 inh 53.6*, S1P4 antag 1.9 and PERK inh 0.6.
Screening Cc1nc(N2CCN(Cc3ccc4c(c3)OCO4)CC2)nc2c1C(=O)CC(c1ccco1)C2 (stereo not drawn) returned S1P4 agonist 1.5, Calpain2 inh 67.3*, S1P3 antag -10.5, S1P4 antag 1.0 and PERK inh -0.3.
`COCCNC(=O)C(C(=O)c1ccc(F)cc1)n1cc(C)ccc1=O` (stereo not drawn) gave S1P4 agonist 0.4, Calpain2 inh -10.7, S1P3 antag -13.1, S1P4 antag -3.0 and PERK inh 0.1.
`C/C(=N/N=C1\SCC(=O)N1c1ccccc1)c1ccc(C)cc1` gave S1P4 agonist 0.1, Calpain2 inh 4.0, S1P3 antag 6.9, S1P4 antag -3.3 and PERK inh 3.7*.
`CCCc1nnc(NC(=O)CNc2ccc(F)cc2)s1` gave S1P4 agonist -1.5, Calpain2 inh -40.1, S1P3 antag 21.7, S1P4 antag 3.8 and PERK inh 3.1*.
NS(=O)(=O)c1cc(C(=O)OCC(=O)Nc2ccc(N3CCCCC3)cc2)ccc1Cl was read as S1P4 agonist -1.8, Calpain2 inh 8.0, S1P3 antag -2.1, S1P4 antag -5.5 and PERK inh 0.6.
For S=c1nc(-c2sccc2OCc2ccc(Cl)cc2Cl)[nH][nH]1 the results were S1P4 agonist 1.5, Calpain2 inh 92.9*, S1P3 antag -1.9, S1P4 antag -42.1 and PERK inh -0.9.
Screening CCC1OC23CCCCC2C(C#N)(C(=N)O3)C1(C#N)C#N (stereo not drawn) returned S1P4 agonist 1.8, Calpain2 inh -30.8, S1P4 antag -6.3 and PERK inh -0.4.
Screening CCC(C(=O)OCC(=O)Nc1ccc(Cl)c(S(=O)(=O)N(C)C)c1)c1ccccc1 (stereo not drawn) returned S1P4 agonist -0.3, Calpain2 inh 59.1*, S1P3 antag -6.0, S1P4 antag -5.8 and PERK inh 0.2.
Screening Fc1cccc(F)c1/C=N/NC(=S)Nc1cccnc1 returned S1P4 agonist 1.4, Calpain2 inh -6.9, S1P3 antag -21.8, S1P4 antag -10.2 and PERK inh 0.6.
FC(F)(F)c1cccc(N2CCN(C(=S)NC3CCCC3)CC2)c1 was read as S1P4 agonist 0.2, Calpain2 inh 51.8*, S1P4 antag -5.1 and PERK inh -0.1.
CC1CCCN(C(=O)c2sc3cc([N+](=O)[O-])ccc3c2Cl)C1 (stereo not drawn) was read as S1P4 agonist 0.1, Calpain2 inh 68.1*, S1P4 antag 11.4 and PERK inh 0.4.
Screening O=C(CN1CCCCCCC1)Nc1ccc(Cl)cc1Cl returned S1P4 agonist 1.2, Calpain2 inh 87.8*, S1P3 antag -1.9, S1P4 antag 4.1 and PERK inh 0.3.
`COc1cc2nc(CN3CCN(S(=O)(=O)c4ccc(Cl)cc4)CC3)[nH]c(=O)c2cc1OC` gave S1P4 agonist 0.3, Calpain2 inh -13.5, S1P3 antag -9.6, S1P4 antag -28.8 and PERK inh -0.7.

Bioassay records from PubChem.
